High-throughput results deposited in PubChem by National Center for Advancing Translational Sciences (NCATS).
Most compounds without a hit are left out; they make up all but 3.1% or so of the library.
PI4K2A inh: qHTS for small molecular inhibitors of PI4K2A; Phosphatidylinositol 4-kinase type 2-alpha (Homo sapiens), Q9BTU6; purified PI4K2A, ADP-Glo luminescence, 1 h; hits give low values; activity change, negative = inhibition, % at 76.9 µM; hit rate 0.13% among 420,000; in the data active = activity change below about -50%; inconclusive = mostly about -30% to -49%;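 also: -100% = wells without enzyme as full effect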
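ADP-Glo luminescence measured ADP generated by PI4K2A enzyme (4 ug/mL before mixing) with 1.2 mM PI substrate (pre-mix) and 300 microM ATP (pre-mix). Tris pH7.5 buffer with MgCl2, Triton X-100; 1 h reaction at ambient temperature.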
GLS inhibitor: qHTS for Inhibitors of Glutaminase (GLS); GLS enzymatic activity, qHTS titration; Glutaminase kidney isoform, mitochondrial (Homo sapiens), O94925; hit rate 0.21% among 410,000; AID 624170, 2012; Potency, µM (highest dose often 45.5 µM), inactives show at the highest dose activity change, negative = inhibition, usual class: inhibitors; also: potency is read from the fitted curve at half-maximal effect
Target sequence (O94925 whole entry, looked up, canonical isoform): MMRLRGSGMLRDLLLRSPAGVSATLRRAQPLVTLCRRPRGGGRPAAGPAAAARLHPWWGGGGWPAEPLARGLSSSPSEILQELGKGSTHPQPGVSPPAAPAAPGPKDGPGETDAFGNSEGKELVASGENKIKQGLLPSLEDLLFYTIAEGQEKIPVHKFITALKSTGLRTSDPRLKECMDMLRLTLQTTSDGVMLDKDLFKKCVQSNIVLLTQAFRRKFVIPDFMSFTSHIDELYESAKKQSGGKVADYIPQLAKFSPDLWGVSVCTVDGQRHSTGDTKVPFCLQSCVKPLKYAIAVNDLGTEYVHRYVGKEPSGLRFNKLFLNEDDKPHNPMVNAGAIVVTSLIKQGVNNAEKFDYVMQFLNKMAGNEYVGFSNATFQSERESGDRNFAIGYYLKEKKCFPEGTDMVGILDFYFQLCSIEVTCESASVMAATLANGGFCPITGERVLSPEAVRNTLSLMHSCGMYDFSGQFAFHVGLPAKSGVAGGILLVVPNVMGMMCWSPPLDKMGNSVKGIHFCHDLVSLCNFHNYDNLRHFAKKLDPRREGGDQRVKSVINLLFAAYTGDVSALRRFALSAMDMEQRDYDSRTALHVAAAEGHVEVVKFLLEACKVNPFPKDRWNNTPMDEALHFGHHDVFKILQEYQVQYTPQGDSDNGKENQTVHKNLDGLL
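Enzyme dispensed in phosphate buffer (45 mM, pH 8.2, 0.02% Tween-20), compounds pinned in, then 1 mM L-glutamine solution and the glutamate oxidase–HRP–Amplex Red mix added; fluorescence read immediately and again after 30 min at room temperature.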
PLK1 PBD inh: qHTS for Inhibitors of PLK1-PDB (polo-like kinase 1 - polo-box domain): Primary Screen | Serine/threonine-protein kinase PLK1 (Homo sapiens), P53350 | Plk1 PBD binding of FITC phosphopeptide, fluorescence polarization | Potency, µM, for the others: max response, negative = inhibition, hits mostly inhibitors | hit rate 2.8% among 360,000; also: potency is read from the fitted curve at half-maximal effect; series mostly up to about 57 µM; nearly all actives have a fitted effect of over 65% in size
VDR inh: Inhibitors of the vitamin D receptor (VDR): qHTS | Vitamin D3 receptor (Homo sapiens), P11473 | VDR-SRC2-3 peptide fluorescence polarization, 2 h | Potency, µM, for the others: max response, negative = inhibition, hits mostly inhibitors | hit rate 0.93% among 400,000 | AID 504847, 2011; also: potency is read from the fitted curve at half-maximal effect
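The screen uses fluorescence polarization to detect compounds that interfere with recruitment of the SRC2-3 coactivator peptide to VDR; plates are read after 2 h at room temperature.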
GCN5L2 inh: qHTS Assay for Inhibitors of GCN5L2; Potency, µM (series often up to 58.9 µM), for the others: at the top dose activity change, negative = inhibition, hits mostly inhibitors; hit rate 0.21% among 390,000; AID 504327, 2011; Histone acetyltransferase KAT2A (Homo sapiens), Q92830; GCN5L2 HAT assay, ThioGlo1 CoA-SH fluorescence; also: potency is read from the fitted curve at half-maximal effect
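Titration-based screen in which CoA formation is detected via maleimide probe ThioGlo1 (50uM) turning fluorescent on thiol reaction; substrates H3(1-25) 75uM and acetyl-CoA 70uM, GCN5L2 20nM, 20 min incubation at room temperature.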
An asterisk follows results filed as active; ? = inconclusive; / = no result given. Unless noted, calls follow the shape of the dose curve; as a rule, active = well fitted curve in the direction sought with a large enough effect; inconclusive = small, poorly fitted or top-dose-only effect, or another doubt; inactive = no such curve, though single readings can be large; an effect the other way counts as inactive or inconclusive. Unless noted, % is scaled to controls: 0 for no effect and ±100 for the full control effect.

SMILES	PI4K2A inh	GLS inhibitor	PLK1 PBD inh	VDR inh	GCN5L2 inh
Cc1cccc(N=C2NC(=O)/C(=C/c3cccn3C)S2)c1C	-6	0%	-6%	10%	-6%
CCC(=O)NC(c1ccc(C)cc1)c1cc(Cl)c2cccnc2c1O (stereo unspecified)	-2	0%	/	-8%	-4%
O=C(COC(=O)c1ccccc1O)NCCCc1ccccc1	-3	1%	30µM*	-7%	-6%
COC(=O)C1=C(C)N(Cc2ccc(OC)c(OC)c2)C(=O)C1	-2	59%	21µM*	4%	-1%
O=S(=O)(O)c1ccc(O)cc1	1	-12%	/	2%	-10%
COc1cccc(/C=N/NC(=O)C(C)Cn2cnc3ccccc32)c1 (stereo unspecified)	-3	0%	1%	2%	-2%
c1csc(CNc2ncncc2-c2ccoc2)c1	/	/	/	50µM*	-13%
O=C(Nc1cccc(C(F)(F)F)c1)OCCCN1CCC2(CCC(c3ccccc3)CC2)C1=O (stereo unspecified)	-6	/	/	/	/
COc1cccc(NC(=O)NCc2ccccc2F)c1	6	52%	12µM*	?	2%
O=C(CSc1nc2ccccc2s1)N/N=C/c1ccc(C(=O)O)cc1	-3	0%	-18%	-7%	-14%
COc1cccc(C2Nc3c(F)cc(Br)cc3C3C=CCC32)c1OC (stereo unspecified)	4	-2%	4%	-4%	-1%
Cn1c(=O)n(Cc2ccccc2Cl)c(=O)c2c1[nH]c(=S)n2C	1	14µM*	17µM*	-23%	-29%
Cc1cc(O)c(C(=O)/C=C/c2ccc(Cl)cc2)c(=O)o1	-4	-3%	-11%	?	?
COc1cc(/C=C2/C(=O)NN(c3cccc(Cl)c3)C2=O)cc(OC)c1O	-23	35%	20%	79µM*	-8%
Cc1cc(C)n(-c2nc(C)nc(N)n2)n1	-1	21%	12µM*	-7%	3%
Cc1cc(C)c2nc3sc(=Cc4ccc(-c5ccccc5C(=O)O)o4)c(=O)n3c2c1	-10	13µM*	?	/	/
CC[C@H](C)[C@H](N)C(=O)N[C@H]1CCC(=O)NCC(C(=O)N[C@@H](Cc2ccc(O)cc2)C(=O)N[C@@H](CCCNC(=N)N)C(=O)N[C@@H](CC(C)C)C(=O)N[C@@H](CCCNC(=N)N)C(=O)N[C@@H](Cc2ccc(O)cc2)C(N)=O)NC(=O)[C@@H]2CCCN2C(=O)[C@@H](NC(=O)[C@@H](N)[C@@H](C)CC)CCC(=O)NCC(C(=O)N[C@@H](Cc2ccc(O)cc2)C(=O)N[C@@H](CCCNC(=N)N)C(=O)N[C@@H](CC(C)C)C(=O)N[C@@H](CCCNC(=N)N)C(=O)N[C@@H](Cc2ccc(O)cc2)C(N)=O)NC(=O)[C@@H]2CCCN2C1=O (stereo partly specified)	/	/	/	10%	43%
CC[C@@]1(c2ccccc2)C(=O)N(C(=O)OC)N1C(=O)OC	1	10%	?	?	-1%
CC(COc1ccccc1)NN (stereo unspecified)	-12	4%	/	/	/
CC1(C)CC(=O)C2=C(C1)NC(=S)C(C#N)C21CCCCC1 (stereo unspecified)	2	-19%	11µM*	?	-13%
O=C(Nc1cccc(C(F)(F)F)c1)c1cc2ncc(Br)cn2n1	1	-25%	-9%	10%	-14%
O=C(CCCCCCCC(=O)c1ccccc1)c1ccccc1	-2	-4%	-9%	0%	2%
CCOC(=O)c1c(NC(=O)C2C3C=CC(C3)C2C(=O)O)sc2c1CCC(CC)C2 (stereo unspecified)	-7	29%	27µM*	?	-17%
COc1ccccc1NC(=O)CSC(N)=O	?	27%	-24%	22µM*	-2%
O=C(O)CCCN1C(=O)C(=O)/C(=C(/O)c2ccccc2)C1/C=C/c1ccccc1 (stereo unspecified)	-10	?	13µM*	?	-7%
SMILES	PI4K2A inh	GLS inhibitor	PLK1 PBD inh	VDR inh	GCN5L2 inh
COc1ccc(N(CC(=O)Nc2cc(C)ccc2C)S(=O)(=O)c2ccccc2[N+](=O)[O-])c(OC)c1	2	12%	12µM*	-11%	-16%
COc1ccc(CCNC(=O)Nc2ccc3c(c2)[C@]2(CC(=O)N(CC(C)C)C2c2ccccc2)C(=O)N3C)cc1OC (stereo partly specified)	-10	/	/	/	/
COc1cccc(NC(CNS(=O)(=O)c2ccc(Cl)cc2)c2ccccc2)c1 (stereo unspecified)	-5	45%	/	20%	6%
FC(F)(F)c1cnc(-c2cnc3c(-c4ccc(Cl)cc4)cnn3c2)c(Cl)c1	2	5%	-10%	-16%	-2%
O=C1/C(=C/c2ccc(N3CCOCC3)o2)SC(=Nc2ccccc2)N1CCc1c[nH]c2ccccc12	-3	?	27%	79µM*	1%
CCOC(=O)C1CCN(C(=O)CCNS(=O)(=O)c2ccc(C)cc2)CC1	-1	-1%	1%	3%	-3%
COCCN(C(=O)CSc1nc2ccccc2s1)c1c(N)n(Cc2ccccc2)c(=O)[nH]c1=O	-8	7%	?	79µM*	/
c1ccc(Cc2nnc3sc(-c4cccnc4)nn23)cc1	-1	-2%	30µM*	-13%	0%
CCOC(=O)c1sc(=S)n(C)c1NC(=O)c1cccc(Br)c1	-2	16%	11µM*	?	-15%
Cc1cc(/C=c2\sc3nc4ccccc4n3c2=O)c(C)n1-c1ccc(C(=O)O)cc1	-1	-4%	21µM*	-3%	-2%
O=C(N/N=C/C(Cl)=C/c1ccc([N+](=O)[O-])cc1)C(=O)Nc1ccc(C(=O)O)cc1	-2	10%	30µM*	?	-9%
Cn1c2ccccc2c2cc(/C=N/NC(=O)c3cc(O)cc(O)c3)ccc21	-5	16µM*	-24%	-2%	-17%
Oc1ccc2ccccc2c1C=Nc1ccc(Cl)cn1	-2	4%	17µM*	-6%	-6%
Cc1cc(C)cc(N2C(=O)CC(Sc3ncn[nH]3)C2=O)c1 (stereo unspecified)	0	6%	24µM*	14%	-2%
CCCCOc1ccc(CSC(=N)N)cc1Cl	-4	20µM*	-9%	-17%	-4%
COc1ccco1	/	/	/	9%	-18%
O=C1/C(=C/c2ccc([N+](=O)[O-])cc2)CCc2ccccc21	/	/	/	/	-7%
COc1ccc(-n2c(SCC(=O)C(C)(C)C)nc3c(sc(=S)n3-c3ccccc3)c2=O)c(OC)c1	127	0%	3.8µM*	32µM*	-7%
COc1cc(/C=C2/C(=O)ON=C2c2ccccc2)ccc1O	-1	4%	?	50µM*	-14%
Cc1cccc(C)c1Nc1nnc(SCC(=O)c2ccc(Br)s2)s1	1	16%	24µM*	?	-9%
Cc1ccc(C(=O)/C=C/c2ccccc2[N+](=O)[O-])cc1	4	0%	27µM*	?	-4%
COC(=O)N1C(=O)[C@](Cc2ccccc2)(c2ccccc2)N1C(=O)OC	-10	12%	15µM*	89µM*	1%
COc1ccc(-c2nnc(Nc3ccc(OC)c(C(N)=O)c3)c3ccccc23)cc1	2	6%	/	24%	0%
O=C(c1ccc(Cl)c(S(=O)(=O)N2CCCC2)c1)N1CCN(c2ccccc2)CC1	0	?	13µM*	32µM*	-8%
O=C(N/N=C/c1c[nH]c2ccccc12)c1ccc(O)c(O)c1	-17	11µM*	0%	-25%	-8%
